# Test results from PubChem BioAssay (NCATS).
# Results filed as inconclusive are left out. Entries that show only a call come without a potency. A number with no mark means an inactive call. Calls of active or inactive are those of the source. Calls follow the shape of the dose curve; as a rule, active = well fitted curve in the direction sought with a large enough effect; inconclusive = small, poorly fitted or top-dose-only effect, or another doubt; inactive = no such curve, though single readings can be large; an effect the other way counts as inactive or inconclusive.
# Legend:
# [1] = molecular target: Calcium and integrin-binding protein 1 (Homo sapiens) (UniProt Q99828); test: Primary qHTS for Identification of Calcium Integrin Binding Protein 1 (CIB1) Competitor (AID 1508620); conditions: CIB1-GST / FITC-alphaIIb peptide fluorescence polarization; series mostly up to 57.7 µM;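 also: GST tagged CIB1 binding a fluorescein labelled alphaIIb integrin peptide tracer; top concentration of the series differs between compounds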
# Method in brief: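 Fluorescence polarization competition: GST-tagged CIB1 (1 uM final) preincubated with compound 15 min at room temperature, then FITC-labelled alphaIIb peptide (100 nM final) added. After 15 min at room temperature, polarization read at Ex 480/Em 540.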
# [2] = Counterscreen qHTS for small molecule stabilizers of the endoplasmic reticulum resident proteome: GLuc-NoTag assay (AID 1508627); conditions: Gaussia luciferase NoTag secretion counterscreen, luminescence, thapsigargin 100 nM for final 4 h; series mostly up to 76.4 µM
# Method in brief: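 Counterscreen line: SH-SY5Y-GLuc-NoTag. Seed, 5 h; compound, 19 h; thapsigargin 100 nM, 4 h; 37C/5% CO2. Readout: secreted GLuc luminescence, coelenterazine 0.07x final, no lysis.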
# [3] = Confirmatory qHTS for small molecule stabilizers of the endoplasmic reticulum resident proteome: Secreted ER Calcium Modulated Protein (SERCaMP) assay (AID 1508628); conditions: SERCaMP secreted luciferase ER calcium/proteostasis reporter; series mostly up to 76.3 µM; also: nearly all actives have a fitted effect of over 40% in size
# Method in brief: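 Reporter secretion upon ER calcium depletion (100 nM thapsigargin, 4 h, 37C) is measured as medium luminescence with coelenterazine, after 16 h compound pretreatment of SH-SY5Y-GLuc-SERCaMP cells; primary at three concentrations up to 38.3 uM, follow-up at 11 (up to 76.6 uM).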
# [4] = Cell Viability qHTS for small molecule stabilizers of the endoplasmic reticulum resident proteome (AID 1508629); conditions: cell viability counter-screen, 100 nM thapsigargin for final 4 h;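 also: human SH-SY5Y neuroblastoma cells carrying the GLuc-SERCaMP reporter; compound exposure about 46 h in total before the viability read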
# Calcium and integrin-binding protein 1 (Homo sapiens), sequence (Q99828 whole entry, looked up): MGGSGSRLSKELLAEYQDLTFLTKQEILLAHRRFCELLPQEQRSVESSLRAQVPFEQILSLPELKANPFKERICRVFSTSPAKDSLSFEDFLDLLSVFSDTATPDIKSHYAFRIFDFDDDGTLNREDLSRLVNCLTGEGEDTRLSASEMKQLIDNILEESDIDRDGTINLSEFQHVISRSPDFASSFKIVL
structure (smiles),measurement,setting,value
CN[C@@H]1CN(c2ccc3c(=O)c(C(=O)O)cn(-c4nccs4)c3n2)C[C@@H]1OC,Potency,[1],inactive
CO[C@H]1O[C@@H]2O[C@@]3(C)CC[C@@H]4[C@@H](C)CC[C@@H]([C@H]1C)[C@@]24OO3,Potency,[1],inactive
CC(C)=CCCC(C)=CCCC(C)=CCCC(C)=CCCC(C)=CCCC(C)=CCCC(C)=CCCC(C)=CCCC(C)=CCO,Potency,[1],inactive
same,Potency,[2],inactive
same,Potency,[3],inactive
same,max response,[4],2.98%
Cc1ccccc1C(=O)c1ccc(Nc2ccc(Br)cc2N)cc1Cl,Potency,[1],inactive
CCC(=O)OCC(=O)[C@@]1(OC(=O)CC)[C@@H](C)C[C@@H]2[C@H]3CCC4=CC(=O)C=C[C@]4(C)[C@@]3(F)[C@@H](O)C[C@@]21C,Potency,[1],inactive
CCOC(=O)[C@H]1O[C@H]1C(=O)N[C@@H](CC(C)C)C(=O)NCCC(C)C,Potency,[1],inactive
CN1CCC[C@H]1CCO[C@](C)(c1ccccc1)c1ccc(Cl)cc1,Potency,[1],inactive
same,Potency,[2],inactive
CC(NCCc1ccc(O)cc1)C(O)c1ccc(O)cc1 (configuration not stated),Potency,[1],inactive
